# Screen size: about 310,000 compounds; about 11,000 (3.5%) were called active. Another 4% or so got no clear call; they are omitted. Calls come from the whole dose curve; as a rule, active = well fitted inhibition curve with a large enough effect; inconclusive = small, poorly fitted or top-dose-only effect, or another doubt; inactive = no such curve, though single readings can be large or run the other way. What follows is part of a selection rich in actives, with near analogues and random picks from the rest.
# Target: 4'-phosphopantetheinyl transferase ffp (Bacillus subtilis) (UniProt Q9F4F7)
# Assay: qHTS Assay for Inhibitors of Bacillus subtilis Sfp phosphopantetheinyl transferase (PPTase);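 note: the enzyme is Sfp with the accession as filed and its product quenches rhodamine fluorescence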;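 for largest response in the series, negative = inhibition: 0% = enzyme reaction without inhibitor and -100% = no enzyme wells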
# Conditions: Biochemical Sfp PPTase activity
# In short: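 Buffer: 50 mM Hepes-Na pH 7.6, 10 mM MgCl2, 0.01% Nonidet P-40, 0.01% BSA. Enzyme 15 nM, pre-exposed to compound 15 min; substrates then added and fluorescence change tracked over 30 min.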
# Potency is the fitted concentration of half-maximal effect.
SMILES,"largest response in the series, negative = inhibition",Potency
COc1cccc(C2/C(=C(/O)c3ccc(F)cc3)C(=O)C(=O)N2CCN(C)C)c1 (stereo not drawn),-8.12% (inactive),–
CCOc1cc(NC(=O)Nc2ccccc2)c(OCC)cc1NC(=O)CC,17.2% (inactive),–
CCC(CC)c1nnc(NC(=O)/C=C/c2ccco2)s1,–,56.2 µM (active)
O=C(N/N=C/c1ccc([N+](=O)[O-])o1)c1cccc(S(=O)(=O)N2CCOCC2)c1,-9.66% (inactive),–
Fc1ccc(/C=N/n2c(COc3ccccc3)n[nH]c2=S)cc1,–,56.2 µM (active)
O=c1[nH]c2ccccc2n2c(-c3ccccc3)nnc12,–,1.26 µM (active)
FC(F)(F)C1CCCN(c2nsc3ccccc23)C1 (stereo not drawn),–,15.8 µM (active)
CCOC(=O)CCc1c(C)c(C#N)c2[nH]c3ccccc3n2c1=O,-12.3% (inactive),–
Cc1ccc(-c2nc3ccccc3[nH]c2=O)cc1,9.46% (inactive),–
COc1cc(C(=O)NN(CCC#N)C2=NS(=O)(=O)c3ccccc32)cc(OC)c1OC,11.7% (inactive),–
O=C(Cc1ccccc1)n1nc(-c2ccccc2)nc1NCc1ccco1,0.0328% (inactive),–
CC(C(=O)NC1CCCCC1)N1C(=O)c2cccc3cccc1c23 (stereo not drawn),4.03% (inactive),–
CCCCCCCCCCOC(=O)Cn1c(COc2cccc(OC)c2)[n+](C)c2ccccc21,–,44.7 µM (active)
CCOC(=O)Cc1csc(NC(=O)CSc2nc(C)cc(=O)[nH]2)n1,–,17.8 µM (active)
COc1ccc(S(=O)(=O)/N=C2\C=C(NS(=O)(=O)c3ccccc3)C(=O)c3ccccc32)cc1,-20.9% (inactive),–
C/C(=N\NC(N)=S)c1ccncc1,–,79.4 µM (active)
O=C(CCCN1C(=O)/C(=C/c2ccccc2)SC1=S)Nc1ccc(O)cc1,12.2% (inactive),–
CC(CCO)Nc1nc2c([nH]1)c(=O)n(C)c(=O)n2C (stereo not drawn),11.2% (inactive),–
CCCC[C@]12Cc3cc(OC)c(OC)cc3C(O1)C1=C(CC3(CCCCC3)OC1=O)O2,-4.17% (inactive),–
CCN(CC(=O)Nc1cccc(S(N)(=O)=O)c1)Cc1nc2ccccc2c(=O)[nH]1,–,50.1 µM (active)

SMILES,"largest response in the series, negative = inhibition",Potency
Cc1ccc(C(=O)CNc2ccc(F)cc2)cc1,-8.3% (inactive),–
Cc1ccc(/C=C/C(=O)Nc2ccc([N+](=O)[O-])c(NC(=O)/C=C/c3ccc(C)o3)c2)o1,–,17.8 µM (active)
O=C(COc1nsnc1N1CCOCC1)Nc1ccccc1Cl,10.1% (inactive),–
O=c1cc(O)nc(SCc2ccccc2Cl)[nH]1,-17.3% (inactive),–
CC1CC(C)CN(CCCNC(=O)c2csc3c2CCCCC3)C1 (stereo not drawn),5.49% (inactive),–
CCOc1ccc(S(=O)(=O)Nc2ccc(OC)nc2)cc1,11.7% (inactive),–
C=CCOC(=O)C(C(C)=O)C(NC(=O)OC)c1ccccc1 (stereo not drawn),17.2% (inactive),–
COc1ccc2[nH]cc(CCNc3ncnc4ccc(-c5ccc(C(=O)N(C)C)cc5)cc34)c2c1,-5.41% (inactive),–
O=C(c1ccc(S(=O)(=O)N2CCCC2)cc1)N1CCN(c2ccccc2F)CC1,11.7% (inactive),–
COC(=O)C1=C(N)Oc2cc(C)[nH]c(=O)c2C1c1ccc(Cl)cc1 (stereo not drawn),1.3% (inactive),–
C=C(Cl)COC(=O)C1C2C=CC(C2)C1C(=O)O (stereo not drawn),-7.02% (inactive),–
CN(C(=O)COC(=O)CNC(=O)C12CC3CC(CC(C3)C1)C2)c1ccccc1,0.528% (inactive),–
CC(=O)Oc1c2c(c3c(c1CC=C(C)C)O[C@@]14C(=CC5CC1C(C)(C)OC4(C/C=C(\C)C(=O)O)C5=O)C3=O)OC(C)(CCC=C(C)C)C=C2 (stereo partly drawn),-62.7% (inactive),–
CC(=O)c1ccc(NC(=O)c2ccc(-n3cncn3)c([N+](=O)[O-])c2)cc1,-0.369% (inactive),–
CN1CCN(C(=O)C2C3C=CC(C3)C2C(=O)O)CC1 (stereo not drawn),-2.06% (inactive),–
Cc1ccccc1Cn1c(=O)[nH]c2ccccc21,-2.4% (inactive),–
COc1cc(S(=O)(=O)Nc2ncn[nH]2)ccc1Cl,-14.8% (inactive),–
CCNC(=S)Nc1ccc(OC(F)(F)F)cc1,14.8% (inactive),–
CN(C)C(=O)Cn1c(=O)n(S(=O)(=O)c2ccccc2)c2ccccc21,-0.847% (inactive),–
Cc1oc2cc3oc(=O)ccc3cc2c1C,6.39% (inactive),–

SMILES,"largest response in the series, negative = inhibition",Potency
Cc1ccc(Cn2cc(C(=O)NN)c(=O)c3ccc(F)cc32)cc1,10.7% (inactive),–
COC(=O)C1=C(C)NC(=O)NC1/C=C/c1ccccc1 (stereo not drawn),6.06% (inactive),–
Cc1ccc(NC(=O)c2cc(-c3ccc(C)o3)nc3ccccc23)nc1,–,10 µM (active)
COc1cccc(/C(C)=N/Nc2ncc(Cl)cc2Cl)c1,–,56.2 µM (active)
CN(Cc1ccccc1)C(=O)C1CCCN(c2ncnc3c2nc2n3CCCCC2)C1 (stereo not drawn),-5.59% (inactive),–
O=C(c1ccc2ccccc2n1)N1CCN(c2ccccc2Cl)CC1,-10.1% (inactive),–
CC[C@H](C)[C@H](NC(=O)[C@H](Cc1cnc[nH]1)NC(=O)[C@@H](N)CCC(=O)O)C(=O)N1CCC[C@H]1C(=O)N[C@@H](C)C(=O)O,3.28% (inactive),–
CCC(c1nnnn1Cc1ccco1)N(CCc1ccccc1)Cc1cc2ccc(OC)cc2[nH]c1=O (stereo not drawn),-15.9% (inactive),–
Cc1cc(=O)oc2c3c(cc(OCC(=O)NCCC(=O)N[C@@H](C)C(=O)O)c12)OC(C)(C)CC3,2.46% (inactive),–
Cn1c(=O)c2c(nc(NCc3ccccc3)n2CC(N)=O)n(C)c1=O,10.1% (inactive),–
Cc1ccc(C(C)(C)C)c(OCCCCN2CCCC2)c1,-28.7% (inactive),–
O=C(c1c(F)cccc1Cl)N1CCN(c2ccccn2)CC1,2.71% (inactive),–
Cc1cccc([C@@H]2[C@@H]3C(=O)N(Cc4ccccc4)C(=O)[C@@H]3[C@]3(C)C(=O)N(c4ccc(Br)cc4)C(=O)N23)c1,0.791% (inactive),–
COc1cc2c(cc1OC)[C@@H](Cc1cc(OC)c(OC)c(OC)c1)[N+](C)(CCCOC(=O)CC/C=C/CCC(=O)OCCC[N+]1(C)CCc3cc(OC)c(OC)cc3[C@H]1Cc1cc(OC)c(OC)c(OC)c1)CC2 (stereo partly drawn),-3.12% (inactive),–
CCOc1cc(-c2noc(CCCC(=O)NC3CCCCC3)n2)ccc1OC,13% (inactive),–
COc1cc(/C=C2/C(=O)ON=C2C)ccc1OCc1cccc(F)c1,-29.4% (inactive),–
CCCCC[C@H]1CN(C2CCCCC2)C(=O)[C@@H]1CC(=O)NCc1ccc(OC)cc1,-4.46% (inactive),–
Cc1cccc(C)c1NC(=O)NC1=CCCN1C,20.1% (inactive),–
